# Screens: PubChem BioAssay, National Center for Advancing Translational Sciences (NCATS)
# Hits are enriched below; roughly 2.4% of the tested compounds scored in any of these assays.
# Nrf2 inh: Nrf2 qHTS screen for inhibitors; A549 ARE-Fluc reporter, luciferase luminescence, 18-24 h; Potency, µM (top dose mostly 46 µM), without a hit: at the highest dose activity change, negative = inhibition, usual class: inhibitors; actives 2.1% (n = 360,000); also: % is scaled to controls: 0 for no effect and ±100 for the full control effect; nearly all actives have a fitted effect of over 60% in size
#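 Cells were seeded and rested 2 h, then exposed to compounds for 18-24 h. CellTiter-Fluor was read first as a viability measure. BugLite was added 15 min before the final luminescent read of ARE-luciferase activity in A549 cells.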
# PINK1 modulator: A Quantitative High throughput Screen to Identify Chemical Modulators of PINK1 Expression; PINK1 immunofluorescence, high-content cytometry, 24 h; Potency, µM (doses to about 76.6 µM), inactives show top-dose activation (PINK1 increase), actives largely listed as activators; actives 0.2% (n = 410,000); AID 624263, 2012; active = well fitted activation curve with a large enough effect; inconclusive = small, poorly fitted or top-dose-only effect; cell line not stated here; also: % of control where 0% means no effect; nearly all actives have a fitted effect of over 65% in size
#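 PINK1 protein, normally rapidly degraded, was detected by immunofluorescence after 24 hour compound treatment of a stable cell line. Titration data (5 concentrations) came from laser-scanning cytometry, with CCCP-treated wells as controls.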
# Epigenetic derep: Quantitative High-Throughput Screen for Regulators of Epigenetic Control; murine LDR cells, GFP reporter derepression, 30 h; actives 0.2% (n = 280,000); Potency, µM (doses to about 53.9 µM), inactives show top-dose GFP activation, actives largely listed as activators; also: % of control where 0% means no effect; nearly all actives have a fitted effect of over 60% in size
#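 In this reporter-derepression format, murine cells bearing a silenced integrated CMV-GFP locus incubate with test compound (30 h, 37 C), then are washed and imaged; fluorescent objects of 20–120 um count as induced cells.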
# Nrf2 ARE act: qHTS of Nrf2 Activators. AREc32 ARE-luciferase reporter (MCF7-derived line), luminescence, 24 h. Potency, µM (top dose mostly 46.1 µM), inactives show at the highest dose activation, hits mostly activators. actives 0.31% (n = 410,000). AID 624171, 2012; also: % of control where 0% means no effect; nearly all actives have a fitted effect of over 65% in size
#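 AREc32 cells carrying an ARE-driven firefly luciferase reporter were seeded at 1000 cells/well in OPTI-MEM with 5% FBS, then exposed to compound for 24 hr at 37 deg C. Luminescence was read with Steady-Glo after 30 min at RT.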
# A549 viability: Nrf2 qHTS screen for inhibitors: counterscreen for cytotoxicity; actives 0.16% (n = 390,000); A549 ARE-Fluc cells, CellTiter-Fluor viability, 18-24 h; Potency, µM (series often up to 46 µM), for inactives: top-dose activity change, negative = cytotoxicity, usual class: inhibitors; AID 504648, 2011; also: % is scaled to controls: 0 for no effect and ±100 for the full control effect
#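 A549 ARE-Fluc cells in 5% FBS OPTI-MEM, 5000 cells/well, rested 2 h then exposed to compounds in concentration-response for 18-24 h at 37 °C. Viability by CellTiter-Fluor fluorescence (Ex 405/Em 525) after 30 min; luciferase luminescence (BugLite, 15 min, RT) read afterwards.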
# The depositor's hits bear a star; ? = inconclusive; / = no result given; [ ] = remark or other dose. Unless noted, calls follow the shape of the dose curve; as a rule, active = well fitted curve in the direction sought with a large enough effect; inconclusive = small, poorly fitted or top-dose-only effect, or another doubt; inactive = no such curve, though single readings can be large; an effect the other way counts as inactive or inconclusive. Potency is read from the fitted curve at half-maximal effect.
SMILES,Nrf2 inh,PINK1 modulator,Epigenetic derep,Nrf2 ARE act,A549 viability
O=[N+]([O-])c1ccccc1C=NNc1ccccc1,-0.6%,12.6%,/,6.31µM*,-8.2%
C/C(=N\NC(=O)c1cccc(Cl)c1)C1C(=O)c2ccccc2C1=O,?,39.8µM*,-3.6%,4.1%[9.22 µM],?
O=C(NC(=S)Nc1cccnc1Cl)c1ccco1,?,0.1%,-0.1%,12.6µM*,14.1%
CCCNC(=O)Cn1c(=O)/c(=C/c2ccc(-c3cccc([N+](=O)[O-])c3)o2)s/c1=C\C(=O)C(C)(C)C,4.4%,?,/,3.8%,-3.9%
CC(=O)Nc1ccc(S(=O)(=O)N2CCN(S(=O)(=O)c3ccc4c(c3)OCCO4)CC2)cc1,?,/,/,/,-10.0%
O=[N+]([O-])c1ccc(N2CCN(C(=S)Nc3cccc(F)c3)CC2)cc1,16.4µM*,-0.1%,4.5%,3.8%,-18.3%
COc1ccc(C(=O)NCCn2cc(SCc3cccc(F)c3)c3ccccc32)cc1OC,23.1µM*,1.4%,-1.1%,-0.9%,-16.2%
CCCc1cc(F)c(S(=O)(=O)N2CCN(S(=O)(=O)c3ccc4c(c3)OCCO4)CC2)cc1F,12.6%,/,/,/,1.3%
Cc1ccccc1Cn1nc(C)c(NC(=O)c2noc3c2CC(C(C)(C)C)CC3)c1C (configuration not stated),8.2µM*,13.5%[38.3 µM],0.9%,0.2%,-5.7%
CC(=O)OCC(=O)[C@@]1(O)[C@H](C)C[C@H]2[C@@H]3CCC4=CC(=O)C=C[C@]4(C)[C@@]3(F)[C@@H](O)C[C@@]21C,?,0.8%,16.7%,-0.2%,-10.8%
Cn1cnc(S(=O)(=O)N2CCC(C(=O)Nc3ccc(Cl)c(C(F)(F)F)c3)CC2)c1,/,4.8%,-2.6%,-1.2%,-15.4%
CCN(CC)C(=O)Oc1ccc2c(c1)O/C(=C\c1ccco1)C2=O,?,0.6%,/,20.5%,0.8%
CN1CCS/C1=C/C=C1\SC(=S)N(CC(=O)O)C1=O,-7.2%,3.1%,11.7%,-1.1%,-16.9%
O=C1c2ccccc2C(=O)c2[nH]c(=O)[nH]c21,20.6µM*,-1.7%,/,-1.9%,14.6µM*
O=C(CN1C(=O)/C(=C\C=C\c2ccccc2)SC1=S)Nc1ccc(F)cc1,5.2%,?,-1.3%,0.1%,-5.6%
COC(=O)c1ccccc1NC(=O)COc1ccccc1C(=O)Nc1ccccc1,/,0.0%,/,/,/
O=C(NCc1ccc(F)cc1)n1c(-c2ccccc2)c(P(=S)(c2ccccc2)c2ccccc2)c2ccccc21,?,/,/,/,-15.7%
O=C(NCc1ccc2c(c1)OCO2)c1cccc(S(=O)(=O)N2CCCCC2)c1,14.6µM*,0.3%[38.3 µM],-1.0%,-0.3%,-8.6%
Cc1ncc2c(c1CNC(=O)CN1CCCC1)CCN(C(=O)c1ccc(F)cc1F)C2,/,-1.3%,/,/,/
O=C(CCCN1C(=O)/C(=C/c2ccccc2Cl)SC1=S)NCCCN1CCOCC1,14.6µM*,10.2%,/,4.5%,?
O=C(COC(=O)c1ccccc1Oc1ccccc1)Nc1ccc(Br)cc1,/,1.2%,/,/,/
Cc1c(P(=S)(c2ccccc2)c2ccccc2)c2ccccc2n1C(=O)NCc1ccccc1,-14.4%,/,/,/,-2.0%
COc1ccc(NC(=O)/C(Cl)=C(/Cl)S(=O)Cc2ccccc2)cn1 (configuration not stated),-117.0%,-6.1%,0.0%,-2.4%,20.6µM*
CC(C)(C)c1ccc(NC(=O)N2CCN(c3ccc([N+](=O)[O-])cn3)CC2)cc1,13µM*,2.1%,8.7%,3.7%,-8.0%
CS(=O)(=O)Nc1ccc(C2=NN(C(=O)C3CCCCC3)C(c3cccs3)C2)cc1 (configuration not stated),23.1µM*,-3.6%,0.0%,6.5%,-13.1%
SMILES,Nrf2 inh,PINK1 modulator,Epigenetic derep,Nrf2 ARE act,A549 viability
O=C(NCC1CCCO1)C(c1cccs1)N(Cc1ccccc1Cl)C(=O)c1ccc(-c2ccccc2)[nH]1 (configuration not stated),23.1µM*,3.0%,0.0%,0.2%,-6.3%
CC1=CC(C)(C)Nc2ccc(OC(=O)C(C)N3C(=O)c4ccccc4C3=O)cc21 (configuration not stated),25.9µM*,0.0%,?,-1.3%,1.5%
N#C/C(=C/c1ccc(N2CCOCC2)o1)c1ccc(Br)cc1,6.7%,?,3.98µM*,11.2µM*,-18.7%
C/C(CCC(=O)OC[C@@H]1O[C@H](C#Cc2ccccc2)C=C[C@@H]1Oc1ccc(C)cc1)=N/O[C@@H](C)c1cn([C@H](CO)Cc2ccccc2)nn1,/,/,0.8%[10.1 µM],/,/
CCOc1ccc2nc(N3CCCC3C(=O)N3CCC(c4nc5ccccc5o4)CC3)nc(C)c2c1 (configuration not stated),/,1.4%,/,/,/
COC(=O)c1cc(CNC(=O)c2ccncc2)cc(NC(=O)c2ccccc2Cl)c1,/,-0.2%,/,/,/
COC(=O)C1CCN(Cc2ccc3c(c2)CN(C(=O)c2ccc(-n4cnnn4)cc2)CCO3)CC1,/,-0.1%,/,/,/
Clc1cccc(N2CCN(c3ncnc4c3nc3n4CCCCC3)CC2)c1,13µM*,4.6%,0.6%,0.1%,?
Fc1ccc(-c2csc3[n+]2CCS3)cc1,16.4µM*,3.9%,1.2%,-0.5%,-21.7%
CC(C)C(NC(=O)c1ccccn1)c1nnc2n1CCN(Cc1ccc3ccccc3c1)CC2 (configuration not stated),/,-1.0%,/,/,/
CCCCn1cc(S(=O)(=O)c2ccccc2)c(=O)c2cc(F)c(N3CCN(CCC)CC3)cc21,-7.2%,0.8%,-1.2%,-0.8%,-10.5%
O=C(/C=C/C=C/c1ccccc1)c1ccco1,28.8%,4.2%,1.6%,11.2µM*,-2.4%
Cc1cccc(Nc2nc(N)c([N+](=O)[O-])c(N3CCC(C)CC3)n2)c1,18.4µM*,-3.6%,0.1%,0.2%,?
O=C(CCCN1C(=O)/C(=C/c2ccc3c(c2)OCO3)SC1=S)Nc1ccc(C(=O)O)cc1,10.3µM*,-1.4%,/,-1.8%,2.5%
O=C1CC(c2ccccc2)CC2=C1C1(CCCCC1)N=C(Nc1nc3ccccc3o1)N2 (configuration not stated),9.7%,/,/,/,0.0%
O=C(COc1ccccc1C(=O)Nc1ccccc1)Nc1cccc(Cl)c1,/,6.0%,/,/,/
COc1ccc(NC(=O)CCN2C(=O)c3ccccc3C2=O)c(OC)c1,5.0%,-1.9%,/,0.0%,4.9%
C(=C\c1ccccn1)/c1ccncc1,10.7%,-0.7%,0.0%,-0.3%,-3.0%
FC(F)(F)c1ccccc1Cc1c(-c2cccc(Br)c2)nc2c3ccccc3ccn12,/,2.1%,/,12.6µM*,/
COc1ccccc1OCC(=O)c1[nH]c(C)c(C(C)=O)c1C,5.17µM*,-0.8%,0.0%,0.5%,-5.7%
O=C(CSc1nccc(-c2cccs2)n1)Nc1cccc(Cl)c1Cl,-13.2%,2.4%,1.1%,2.24µM*,9.3%
Cc1ccc(NC(=O)c2cc3c(s2)CCC3)cc1S(=O)(=O)N1CCOCC1,20.6µM*,/,0.0%,0.1%,-19.5%
